# Molecular target: FAM22D
# Assay: pooled miR-30 sensor sort-seq; sequence = guide strand
# Settings: shRNA
row,Sequence,sensor-assay potency score (higher = more potent)
1,TTGAAAGTAAACAGGTTCCTGG,-0.42
2,TCTCATAGACACTCCTGGGGTT,0.0703
3,TGAGGAAGCACGAAAGCGCTTC,-0.41
4,AATTCTTCCAGGAATTGGGGAT,-0.511
5,TACTCCTGCACCACTTCTGGGG,-0.442
6,TTCCACAATGAGAAAAGCCAAG,-1.63
7,TTAGACAGCACCAGAGGGCCGC,-0.28
8,TGGTCTCTGCTGGTCTCTGGGG,-1.54
9,TAAGACCAAGGTCTGCGCCTGA,-0.117
10,ATGAATGACGGCCTCCACCTTG,-1.02
11,TTGGTCTCTGCTCGCCGGTGGG,-1.33
12,AAGTTAGACAGCACCAGAGGGC,-0.454
13,TTGGTGACGAAGTCTTTCTGGG,-0.0512
14,TTCGGTGTCAGGACTCTGGGGA,0.265
15,TTTGAAAGTAAACAGGTTCCTG,-0.0805
16,TTCTCATAGACACTCCTGGGGT,-0.655
17,TGTTCTGTCACCAGAGGTGTGC,-0.395
18,TAAGACCCAGAGAGTGACCTGG,-0.135

# Molecular target: FAM22F
# Assay: as above
# Settings: shRNA
row,Sequence,sensor-assay potency score (higher = more potent)
1,AAGCACAGCAGGGTCTTCGGAC,-0.95
2,AAGGACTTGAGTCCAACCTGGC,-0.389
3,TCTCTCGCTGCTTCTTGGCCAG,-0.748
4,TTTCTGAGCAGATGGAGACTGA,-0.731
5,TTCTTGGACTTGCTGGCAGGAG,-0.948

# Reference: the OligoGym collection
